The results in this text go back to PubChem BioAssay (Tox21).

SMILES strings stand for the structures. Values joined by “and” are separate entries in the source; they are usually repeats but may differ in a detail not shown here. Equal values may be shown once. Unmarked numbers belong to inactive results. Results filed as inconclusive are left out. Active and inactive are the calls of the source. Unless noted, calls come from the whole dose curve; as a rule, active = well fitted curve in the direction sought with a large enough effect in the repeat runs; inconclusive = weak or mixed curves; inactive = no such curve, though single readings can be large; an effect the other way counts as inactive or inconclusive.

The nature of assay [1]: qHTS assay to identify small molecule agonists of the hypoxia (HIF-1) signaling pathway - cell viability counter screen (AID 1224844; calls by dose curve; note: nearly all actives have a fitted effect of over 50% in size). Particulars: HRE-bla ME-180 viability, CellTiter-Glo luminescence, 17 h; series mostly up to 76.8 µM. In short, it runs like this: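 HRE-bla ME-180 cells, 2,000/well in 0.5% dialyzed FBS medium, treated 17 h at 37C with compounds. Viability read in the same wells as the bla reporter, by CellTiter-Glo luminescence after 30 min at room temperature.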
On the technique in general: In qHTS, concentration-response curves come from the screen itself.

Assay [2] in a line: qHTS assay to identify small molecule agonists of H2AX (AID 1224845; active = well fitted activation curve with a large enough effect in the signal ratio in the repeat runs, not every such curve was filed as active; the % refers to the signal ratio). Particulars: CHO-K1 phospho-H2AX Ser139 HTRF, 3 h; series mostly up to 154 µM. The essentials: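 Wild-type CHO-K1 cells, plated overnight, exposed 3hr at 37C to 15 concentrations (0.76% DMSO final). Lysed, then HTRF anti-pH2AX (S139) cryptate and anti-H2AX-d2 antibodies, 24 hr room temperature; 665/620 nm emission read.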

Assay [3] is described as follows: qHTS assay to identify small molecule agonists of the hypoxia (HIF-1) signaling pathway (AID 1224846; active = well fitted activation curve with a large enough effect in the signal ratio in the repeat runs, not every such curve was filed as active; the % refers to the signal ratio). To be noted: HRE-bla ME-180 cells, beta-lactamase ratio, 17 h; series mostly up to 76.8 µM. The essentials:
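HRE-bla ME-180 beta-lactamase reporter cells in medium with 0.5% dialyzed FBS, pre-incubated 5 h then exposed to compounds 17 h at 37C, 5% CO2; reporter induction read with CCF4-AM FRET substrate.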

Assay [4] in a line: qHTS assay to identify small molecule agonists of H2AX - cell viability counter screen (AID 1224847; calls by dose curve; note: top concentration of the series differs between compounds; nearly all actives have a fitted effect of over 30% in size). To be noted: CHO-K1 viability, CellTiter-Glo luminescence, 3 h; series mostly up to 154 µM. The essentials: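 CHO-K1 wt, 1000 cells/well, o/n 37C; cpds 15 conc, 3 h 37C, 0.76% DMSO; CellTiter-Glo, 30 min RT, luminescence.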
Assay [5] in a line: qHTS RealTime-Glo MT Cell Viability Assay in HepG2 cells - 24 hour (AID 1224867). Note: nearly all actives have a fitted effect of over 50% in size. Particulars: RealTime-Glo luminescence; series mostly up to 76.8 µM. In short, it runs like this: (§1)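 HepG2 suspension premixed with RealTime-Glo reagents is plated at 600 cells per well and left 5 h at 37 C/5% CO2. Compounds in DMSO then go in, and bioluminescence reflecting viable cell number is recorded over 40 h.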

The nature of assay [6]: qHTS RealTime-Glo MT Cell Viability Assay in HEK293 cells - 32 hour (AID 1224868). For activity change, negative = cytotoxic: top concentration of the series differs between compounds. Note: nearly all actives have a fitted effect of over 50% in size. Note: potency is the fitted concentration of half-maximal effect. To be noted: RealTime-Glo luminescence; series mostly up to 76.8 µM. In short, it runs like this: (§2)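 Reads taken at 0, 8, 16, 24, 32 and 40 h from the same wells. HEK293 cells (600/well) carried RealTime-Glo reagents from seeding, with compound added after a 5 h settle at 37 C.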
Assay [7] can be described thus: A CellTox Green Cytotoxicity Assay to monitor cytotoxicity in HEK293 cells - 0 hour (AID 1224869). Note: nearly all actives have a fitted effect of over 50% in size. To be noted: CellTox Green fluorescence; series mostly up to 76.8 µM. The essentials:
(§3)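 HEK293 cells, 600/well, were preincubated 5 hours and then exposed to compounds at 37 C for up to 40 hours. A cell-impermeant cyanine dye staining dead-cell DNA was read by fluorescence at 0, 8, 16, 24, 32 and 40 h time points.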

Assay [8] can be described thus: qHTS RealTime-Glo MT Cell Viability Assay in HepG2 cells - 40 hour (AID 1224870). Note: nearly all actives have a fitted effect of over 50% in size. Particulars: RealTime-Glo luminescence; series mostly up to 76.8 µM. The essentials:
(§4)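 HepG2 cells (600/well) mixed with RealTime-Glo MT reagent, settled 5 h at 37 C/5% CO2 before compound addition. Nonlytic NanoLuc luminescence from viable-cell prosubstrate reduction read repeatedly during 40 h treatment at 37 C.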

A short description of assay [9]: A CellTox Green Cytotoxicity Assay to monitor cytotoxicity in HEK293 cells - 40 hour (AID 1224871). Note: nearly all actives have a fitted effect of over 45% in size. To be noted: CellTox Green fluorescence; series mostly up to 76.8 µM. In short, it runs like this:
as §3

The nature of assay [10]: qHTS RealTime-Glo MT Cell Viability Assay in HEK293 cells - 16 hour (AID 1224872). To be noted: RealTime-Glo luminescence; series mostly up to 76.8 µM. In short, it runs like this: as §2
A short description of assay [11]: qHTS RealTime-Glo MT Cell Viability Assay in HepG2 cells - 8 hour (AID 1224873). Note: nearly all actives have a fitted effect of over 55% in size. To be noted: RealTime-Glo luminescence; series mostly up to 76.8 µM. The essentials:
as §4

Assay [12] in a line: qHTS RealTime-Glo MT Cell Viability Assay in HEK293 cells - 40 hour (AID 1224874). Note: nearly all actives have a fitted effect of over 50% in size. Note: potency is the fitted concentration of half-maximal effect. Particulars: RealTime-Glo luminescence; max response: active compounds read low. The essentials:
(§5)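 600 cells/well were plated with the nonlytic NanoLuc/prosubstrate reagent, pre-incubated 5 h, then given 23 nL of compound in DMSO. Incubation at 37 C for 40 h, with luminescence from viable-cell-reduced substrate read repeatedly from 0 h.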

A short description of assay [13]: A CellTox Green Cytotoxicity Assay to monitor cytotoxicity in HEK293 cells - 24 hour (AID 1224875). Note: nearly all actives have a fitted effect of over 45% in size. To be noted: CellTox Green fluorescence; series mostly up to 76.8 µM. In short, it runs like this: as §3
A short description of assay [14]: A CellTox Green Cytotoxicity Assay to monitor cytotoxicity in HepG2 cells - 16 hour (AID 1224876). Note: nearly all actives have a fitted effect of over 45% in size. Particulars: CellTox Green fluorescence; series mostly up to 76.8 µM. In short, it runs like this: (§6)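 HepG2 cells, 600/well, preincubated 5 h with CellTox Green dye, then exposed to Tox21 compounds in DMSO at 37 C for up to 40 h. Dead-cell DNA fluorescence read at the indicated time point.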

The nature of assay [15]: qHTS RealTime-Glo MT Cell Viability Assay in HepG2 cells - 32 hour (AID 1224877). Note: nearly all actives have a fitted effect of over 55% in size. Particulars: RealTime-Glo luminescence; series mostly up to 76.8 µM. The essentials:
as §1

A short description of assay [16]: A CellTox Green Cytotoxicity Assay to monitor cytotoxicity in HepG2 cells - 24 hour (AID 1224878). Note: nearly all actives have a fitted effect of over 45% in size. Note: potency is the fitted concentration of half-maximal effect. Particulars: CellTox Green fluorescence; series mostly up to 76.8 µM. In short, it runs like this: as §6
A short description of assay [17]: A CellTox Green Cytotoxicity Assay to monitor cytotoxicity in HepG2 cells - 40 hour (AID 1224879). Note: nearly all actives have a fitted effect of over 40% in size. To be noted: CellTox Green fluorescence; series mostly up to 76.8 µM. In short, it runs like this: as §6
The nature of assay [18]: qHTS RealTime-Glo MT Cell Viability Assay in HEK293 cells - 0 hour (AID 1224880). To be noted: RealTime-Glo luminescence; series mostly up to 76.8 µM. In short, it runs like this:
as §5
% is set by controls: 0 for no effect and ±100 for the full control effect.

As for `CCC1(CCC(C)C)C(=O)NC(=O)NC1=O`, the Potency result in assay [1], in assay [2], in assay [4], in assay [5], in assay [6] and in assay [7] was “inactive” in each case. Besides, the Potency result in [8], in assay [9], in [10], in [11], in assay [13] and in [14] was “inactive” each time. For the same molecule, the Potency entry in assay [15], in [16] and in assay [17] was “inactive” in each case. Also, the result in assay [3] and in assay [18] was inactive. Moreover, the max response in assay [12] was -4.01%.
`O=C1NC(=O)C(=O)C(=O)N1`: the Potency result in assay [1], in assay [2], in assay [4], in [5], in assay [6] and in assay [7] was “inactive” in each case. For the same molecule, the Potency result in assay [8], in [9], in assay [10], in assay [11], in assay [13] and in assay [15] was “inactive” throughout. For the same molecule, the Potency entry in [16] and in assay [17] was “inactive” in each case. Also, the result in [3] and in [18] was inactive. Further, in [12], the max response was 6.33%.
As to `Cc1ccccc1`, the Potency result in assay [1], in [2], in assay [4], in assay [5], in assay [6] and in [7] was “inactive” throughout. The Potency result in assay [8], in [9], in assay [10], in [13], in assay [16] and in [17] was “inactive” throughout. Moreover, the outcome in [3] and in assay [18] was inactive. Besides, the max response in [12] was 11.7%.
Take `CCCCCCCCCCCCN=C(N)N`: the activity change, negative = cytotoxicity was -8.49% [at 2.72 µM] in assay [1], -0.757% [at 5.43 µM] in [4], -4.51% [at 2.72 µM] in assay [5] and 2.39% [at 2.72 µM] in assay [18]. The activation (H2AX phosphorylation) in assay [2] is -1.39% [at 5.45 µM]. Further, the activation in assay [3] is 0.622% [at 2.67 µM]. The Potency in assay [6] was 1200 nM (active); in assay [12] it was 1070 nM (active). The values for the cytotoxicity in [7] and in [16] were 9.65% [at 2.72 µM] and -6.79% [at 2.72 µM], respectively. The activity change, negative = cytotoxic is 1.81% [at 2.72 µM] in [8] and -5.5% [at 2.72 µM] in assay [15]. Besides, the cytotoxicity increase is 10.9% [at 2.72 µM] in assay [9], -5.75% [at 2.72 µM] in assay [14] and -4.41% [at 2.72 µM] in assay [17]. Moreover, the viability change, negative = cytotoxic in [11] was -3.99% [at 2.72 µM]. Besides, the activity change in assay [13] was 11.7% [at 2.72 µM, active compounds read high].
Consider `OCC1CO1` (stereo not drawn), for which the Potency result in assay [1], in assay [2], in [4], in assay [5], in assay [6] and in assay [7] was “inactive” in each case. The Potency entry in [8], in assay [9], in [10], in assay [11], in assay [13] and in assay [15] was “inactive” in each case. For the same molecule, the result in assay [3] and in assay [18] was inactive. Besides, the max response in assay [12] is 0.843% and 1.08%. Also, the Potency in assay [16] is 44400 nM (active).
On to `CC(Cl)C(=O)O` (stereo not drawn), for which the Potency entry in assay [1], in assay [2], in assay [4], in assay [5], in assay [6] and in assay [7] was “inactive” throughout. Besides, the Potency result in [8], in assay [9], in [10], in [11], in assay [13] and in [15] was “inactive” in each case. For the same molecule, the Potency entry in assay [16] and in assay [17] was “inactive” in each case. For the same molecule, the outcome in [3] and in assay [18] was inactive. Also, the max response in assay [12] was 19.1%.
With `CCCCC1C(=O)NC(=O)N(C2CCCCC2)C1=O` (stereo not drawn), the Potency result in [1], in [2], in assay [4], in [5], in assay [6] and in assay [7] was “inactive” each time. The Potency entry in assay [8], in assay [9], in [10], in assay [11], in assay [13] and in [14] was “inactive” throughout. The Potency result in [15], in assay [16] and in [17] was “inactive” each time. The outcome in assay [3] and in assay [18] was inactive. In addition, the max response in assay [12] is -0.655%.
